Source: PubChem
KB-V1 MDR tox – KB-V1 MDR subline cytotoxicity | KB-V1 MDR cells viability, CellTiter-Glo, 72 h | Potency, µM (titrated, usually from 46.1 µM), hits mostly cytotoxic | 400,000 compounds, 3.4% hits; note: % is set by controls: 0 for no effect and ±100 for the full control effect; nearly all actives have a fitted effect of over 60% in size
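Drug-selected KB-V1 cells, grown in DMEM lacking phenol red with 10% FBS, receive compound titrations; after three days at 37 degrees C, surviving cell ATP is quantified by CellTiter-Glo luminescence and responses normalized and curve-fitted.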
SW480 rerep – DNA re-replication induction in SW480 cells; SW480 DNA re-replication, Hoechst DNA content imaging, 48 h; Potency, µM (top dose mostly 46.1 µM), without a hit: top-dose re-replication activation, hits mostly activators; 340,000 compounds, 1.8% hits; AID 624297; note: % of control where 0% means no effect; nearly all actives have a fitted effect of over 55% in size
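Treated cells incubate 48 hr (37 C, 5% CO2), are stained 40 min with Hoechst, and nuclear fluorescence is enumerated; a rise in nuclei with high DNA signal marks re-replication.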
KB-3-1 cytotox – KB-3-1 parental cell cytotoxicity. 400,000 compounds, 1.4% hits. Potency, µM (highest dose often 46.1 µM), most hits filed as cytotoxic. KB-3-1 viability, CellTiter-Glo ATP luminescence, 72 h; note: % is set by controls: 0 for no effect and ±100 for the full control effect; nearly all actives have a fitted effect of over 60% in size
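Multi-concentration cytotoxicity screen in KB-3-1 cells grown in DMEM lacking phenol red with 10% FBS. After 72 h at 37 °C with compound, ATP-dependent luminescence was recorded.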
RORgamma inh – blocks mouse ROR gamma transcriptional activity; P51450; Drosophila S2 Gal4-RORgamma UAS-luciferase reporter, 20 h; Potency, µM (titrated, usually from 53.6 µM), for the others: at the highest dose activity change, negative = inhibition, most hits filed as inhibitors; 310,000 compounds, 5.4% hits; AID 2551; note: % is set by controls: 0 for no effect and ±100 for the full control effect; nearly all actives have a fitted effect of over 60% in size
Target sequence (P51450 whole entry, looked up, the tested form may be a part): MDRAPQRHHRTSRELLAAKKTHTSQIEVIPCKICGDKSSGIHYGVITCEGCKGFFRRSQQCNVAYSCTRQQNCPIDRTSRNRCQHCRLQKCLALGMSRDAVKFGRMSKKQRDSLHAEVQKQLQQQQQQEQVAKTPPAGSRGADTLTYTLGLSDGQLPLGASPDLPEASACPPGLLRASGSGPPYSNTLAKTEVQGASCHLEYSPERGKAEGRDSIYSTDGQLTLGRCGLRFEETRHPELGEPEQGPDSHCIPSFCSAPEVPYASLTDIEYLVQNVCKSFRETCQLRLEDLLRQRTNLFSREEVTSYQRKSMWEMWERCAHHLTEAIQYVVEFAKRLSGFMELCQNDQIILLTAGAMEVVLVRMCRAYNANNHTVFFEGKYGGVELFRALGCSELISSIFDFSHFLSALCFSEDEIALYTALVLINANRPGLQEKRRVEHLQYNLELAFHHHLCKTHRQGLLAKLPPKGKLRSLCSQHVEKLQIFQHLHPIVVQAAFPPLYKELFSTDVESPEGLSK
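In this cell-based reporter format, copper sulfate (700 uM final) drives Gal4–ROR gamma fusion expression from a metallothionein promoter in Drosophila Schneider cells; compounds preincubated 1 hr, reporter read after 20 hr at ambient temperature.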
MCF10A rereplic – induces DNA re-replication in MCF 10a normal breast cells; 350,000 compounds, 2.9% hits; MCF 10A DNA re-replication, Hoechst nuclear intensity, 48 h; Potency, µM (top dose mostly 46.1 µM), for the others: at the highest dose activity, positive = re-replication, actives largely listed as activators; AID 624296; note: % of control where 0% means no effect; nearly all actives have a fitted effect of over 50% in size
VP16 counter – counter-screen for ROR gamma inhibitors: Gal4-VP16 reporter. 310,000 compounds, 3.5% hits. Drosophila S2 Gal4-VP16 UAS-luciferase, luminescence, 20 h. Potency, µM (series often up to 53.6 µM), without a hit: top-dose activity, negative = inhibition, usual class: inhibitors. AID 2546;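 note: Gal4-VP16 expression switched on by copper sulfate through the metallothionein promoter; % is set by controls: 0 for no effect and ±100 for the full control effect; nearly all actives have a fitted effect of over 50% in size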
The depositor's hits bear a star; i = inactive; ? = inconclusive; nt = no result given; ! = repeats disagree; [ ] = remark or other dose. Most compounds without a hit are left out; they make up all but 10% or so of the library. Calls come from the whole dose curve; as a rule, active = well fitted curve in the direction sought with a large enough effect; inconclusive = small, poorly fitted or top-dose-only effect, or another doubt; inactive = no such curve, though single readings can be large; an effect the other way counts as inactive or inconclusive. Potency is the fitted concentration of half-maximal effect.

SMILES | KB-V1 MDR tox | SW480 rerep | KB-3-1 cytotox | RORgamma inh | MCF10A rereplic | VP16 counter
Cc1ccccc1C | nt | nt | nt | -12.4% | nt | -16.7%
CNC(=O)NC1CCCc2ccccc21 (centres undefined) | i | 0.7% | i | ? | 0.3% | 0.9%
COC(=O)c1ccc(C)c(NS(=O)(=O)c2ccc(C)c([N+](=O)[O-])c2)c1 | i | -0.4% | i | 1.1% | ? | -14.3%
COC(=O)[C@@]12C[C@@H](CC(=O)NCCC(C)C)C(=O)N(Cc3cccc4ccccc34)C1=CCC(C)(C)C2 | 20.6µM* | nt | 20.6µM* | nt | nt | nt
COC(=O)c1ccccc1-c1c2ccc(=N)cc-2oc2cc(N)ccc12 | i | 11.5% | 1.3µM* | nt | -26.2% | nt
Cc1cc(-c2n[nH]c(=S)n2Cc2ccccc2)cs1 | i | -7.1% | i | 5.62µM* | 2.6% | ?
CCCn1c(=O)c(C(=O)NCc2ccccn2)c(O)c2ccccc21 | i | ? | i | 10µM* | ? | ?
COc1ccc2c(C=Nc3c(C)n(C)n(-c4ccccc4)c3=O)c(O)n(Cc3ccco3)c(=O)c2c1 | i | -1.3% | i | ? | 18.4µM*! | -6.7%
COc1cccc(/C=N/Nc2nc(Nc3ccccc3)nc(-n3nc(C)cc3C)n2)c1O | ? | 5.8µM* | 5.17µM* | 1.12µM* | 14.6µM* | 2.51µM*
CCCc1cc(N2CCCC(C(=O)Nc3ccc(OC)cc3OC)C2)n2ncnc2n1 (centres undefined) | 3.66µM* | -1.9% | ? | -7.1% | -5.5% | -0.1%
CC1SC(=S)N(c2ccc(N(C)C)cc2)C1=O (centres undefined) | i | 3.4% | i | 11.2µM* | 1.6% | 12.6µM*
CN(C(=O)COC(=O)c1ccccc1C(=O)c1ccccc1)c1ccccc1 | 20.6µM* | 5.0% | i | nt | 4.0% | nt
CN1CCN(CCCNC(=O)c2ccc(/C=C3\Sc4ccccc4N(Cc4ccccc4F)C3=O)cc2)CC1 | i | 20.6µM* | i | ? | 16.4µM* | -0.1%[10 µM]
CC(C)c1ccc(NC(=O)Cn2cc(S(=O)(=O)Cc3ccccc3Cl)c3ccccc32)cc1 | ? | nt | i | nt | nt | nt
Cc1cc(NCCCn2ccnc2)n2c(nc3ccccc32)c1C#N | i | 3.0% | i | -15.4% | ? | 1.4%
C=CCOc1cccc(C(=O)/C=C2/C(=O)Nc3ccccc32)c1 | i | ? | ? | 12.6µM* | 5.8µM* | ?
Cc1ccc(C)c(OCCCn2c(-c3ccc(Cl)cc3)nc3ccccc3c2=O)c1 | ? | nt | i | nt | nt | nt
Cc1nn(C)c2ncc(C(=O)c3cc(F)ccc3O)cc12 | i | 3.2% | i | -32.3% | -4.8% | 15.9%
Cn1c(=O)c2c(SCC(=O)NCc3ccco3)nc(-c3ccccc3)nc2n(C)c1=O | i | nt | i | nt | nt | nt
Cc1ccccc1CNC(=O)C(=O)NCC(c1ccco1)S(=O)(=O)c1ccc(F)cc1 (centres undefined) | ? | nt | i | nt | nt | nt
Cc1ccc(S(=O)(=O)CCC(=O)N2CCN(c3ccccc3O)CC2)cc1 | i | 9.2µM* | i | nt | ? | nt
Cc1cccc(S(=O)(=O)NC(=O)C2(C)CCN2C(=O)c2ccccc2)c1 (centres undefined) | i | nt | i | nt | nt | nt
CCOc1ccc(CC(=O)Nc2c(C(=O)Nc3ccc(OC)cc3OC)oc3ccccc23)cc1 | i | nt | i | nt | nt | nt
Nc1ccc(C2=Nc3cccc4cccc(c34)N2)cc1 | i | -129.9% | i | 28.4%[10 µM] | -3.2% | ?
COc1ccc(CNC(=S)Nc2ccc(S(N)(=O)=O)cc2)cc1 | i | 10.1% | i | 33.1% | 4.0% | 3.3%
CCSc1n[nH]c2nc3c(c(=O)n12)C1(CCCCC1)Cc1ccccc1-3 | i | -3.2% | i | -12.0% | 5.17µM* | -2.6%
N#C/C(C(=O)NCCc1ccccc1)=C1/N=C(NC(=O)c2cccs2)c2ccccc21 | i | -40.6% | ? | -13.6% | 8.2µM* | -15.2%
COc1ccc(C(=O)NCc2ccc(F)cc2)cc1S(=O)(=O)N1CCCC1 | i | -9.5% | i | nt | 6.2% | nt
